This note sets out measurements from PubChem BioAssay.

Calls of active or inactive are those of the source.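 How the source made its calls, unless noted: active means fluorescence slope higher than the sample average by over 3 SD (cut at about -0.22 in these data, passing the limit was not always enough); inactive means the rest.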

Test [1] can be described thus: inhibitors of TNFa-induced NFkB p65 translocation, primary screen, imaging, HUVEC, MLSMR starter and 10KST1 sets (AID 438;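 active means inhibition above 20% together with a positive visual image hit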;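 further: compound added about 3h40 before a 20 min TNFalpha stimulation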;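 on inhibition: signal is the nuclear over cytoplasmic p65 intensity ratio per well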). The following applies: HUVEC TNFa-induced p65 nuclear translocation; cell count: measured here: nuclei count (cytotoxicity indicator), at 2.08 µM; inhibition: at 2 µM, stronger effect = higher value, 0% TNFa-plus-vehicle, 100% no-TNFa wells.
Test [2] can be described thus: inhibitors of mutant huntingtin aggregation, primary screen, imaging, exon1htt(103Q)mCFP cells, high-content imaging (AID 483;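 active means visual image review flags a hit and inhibition of aggregation exceeds 20%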;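 further: compound exposure lasted 3 days before fixation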;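 on nuclei count: percent of the per-plate median nuclei count of sample wells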). The following applies: exon1htt(103Q)mCFP cell line, aggregate imaging, at 2 µM; inhibition of aggregation: stronger effect = higher value; nuclei count: measured here: cell count, toxicity.
The nature of test [3]: inhibitors of E-selectin induction by TNFa, primary screen, imaging, HUVEC, immunofluorescence, MLSMR starter and 10KST1 sets (AID 487;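 active means visually confirmed hit in the image check and inhibition above 20%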;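 on inhibition: signal is fraction of cell area covered by stained E-selectin grains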;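 on nuclei count: 100% = median nuclei count of all wells on the same plate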). The following applies: HUVEC TNFalpha-induced E-selectin immunofluorescence imaging, at 2 µM; inhibition: stronger effect = higher value; nuclei count: measured here: cell number, toxicity.
Test [4] concerns the target Voltage-gated potassium channel subunit beta-2 (Rattus norvegicus) (UniProt P62483). In words: KvBeta enzyme negative modulators, primary screen, biochemical, NADPH fluorescence (AID 622).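 Further: slope of raw intensity against log time taken from 70 to 1610 s.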 The following applies: recombinant KvBeta, 4-cyanobenzaldehyde reduction, at 10 µM, stronger effect = higher value.
Test [5] has the same target. The experiment in a line: KvBeta positive modulators, primary screen, biochemical, NADPH fluorescence (AID 623;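 active means NADPH fluorescence slope more negative than the mean of all samples by about 3 SD, 99.7% confidence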;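 further: fluorescence intensity change per second fitted from 20 to 320 s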). The following applies: Recombinant KvBeta, NADPH fluorescence decrease slope, 10 min; at 10 µM; stronger effect = lower value.
For test [6], the target named is Alpha-2C adrenergic receptor (Homo sapiens) (UniProt P18825). The experiment in a line: modulators of alpha2C/GIRK thallium flux, primary screen, cell-based, HEK293 alpha2C/GIRK1/2 (AID 624;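 active means fluorescence slope after compound addition differing from the mean of all screened samples at 99.7% confidence, in either direction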;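 further: slope of fluorescence ratio to pre-addition baseline per second over 15 to 24 s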). The following applies: thallium flux BTC fluorescence, at 10 µM, actives lie on both sides.
Alpha-2C adrenergic receptor (Homo sapiens), sequence (P18825 whole entry, looked up): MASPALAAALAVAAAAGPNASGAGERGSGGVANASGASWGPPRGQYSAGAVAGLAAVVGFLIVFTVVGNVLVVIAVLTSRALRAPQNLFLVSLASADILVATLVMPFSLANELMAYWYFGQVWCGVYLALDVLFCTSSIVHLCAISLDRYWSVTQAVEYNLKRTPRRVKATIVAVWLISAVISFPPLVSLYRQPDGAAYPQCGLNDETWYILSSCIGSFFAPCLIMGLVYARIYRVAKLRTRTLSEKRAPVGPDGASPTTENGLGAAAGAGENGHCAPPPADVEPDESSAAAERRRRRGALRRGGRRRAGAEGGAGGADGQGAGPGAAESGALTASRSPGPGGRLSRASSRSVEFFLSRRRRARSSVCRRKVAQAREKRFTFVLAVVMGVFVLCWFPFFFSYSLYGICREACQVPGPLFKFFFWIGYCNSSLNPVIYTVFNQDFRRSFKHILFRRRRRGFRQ
Test [7] in a line: inhibitors of Sendai virus-induced IRF3 signaling, primary screen, TLR/RLR signaling modifier project, cell-based, Sendai virus stimulus, luciferase, 10K MLSCN set (AID 602276;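 active means inhibition at or above 50% at 10 µM; inactive means inhibition below 50%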;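 further: firefly luciferase from ISG56 promoter only with Renilla not read in this screen; 0% = Sendai virus plus DMSO and 100% = medium plus DMSO without virus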). Particulars: HEK293 RL24 IRF3 luciferase reporter, at 10 µM, stronger effect = higher value. (In general: In a reporter assay the amount or activity of a reporter protein is the signal.)
Test [8] can be described thus: inhibitors of poly I:C-induced TLR3 signaling, primary screen, cell-based, poly I:C stimulus, luciferase, 10K MLSCN set (AID 602277;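 active means inhibition of the reporter signal at or above 50%; inactive means inhibition below 50%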). Particulars: HEK293-TLR3 RL24 IRF3 luciferase reporter, at 10 µM, stronger effect = higher value.

Voltage-gated potassium channel subunit beta-2 (Rattus norvegicus), sequence (P62483 whole entry, looked up): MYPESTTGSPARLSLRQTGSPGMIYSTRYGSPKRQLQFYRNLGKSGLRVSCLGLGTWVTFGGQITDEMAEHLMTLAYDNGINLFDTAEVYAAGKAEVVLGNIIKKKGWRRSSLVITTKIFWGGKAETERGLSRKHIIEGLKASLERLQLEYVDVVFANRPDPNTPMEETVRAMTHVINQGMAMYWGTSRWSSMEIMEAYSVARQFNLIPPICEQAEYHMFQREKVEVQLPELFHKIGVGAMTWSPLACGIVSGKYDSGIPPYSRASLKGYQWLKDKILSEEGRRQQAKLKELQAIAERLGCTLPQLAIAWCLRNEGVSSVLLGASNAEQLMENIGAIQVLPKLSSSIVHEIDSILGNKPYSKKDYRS

On to `Cc1c(NC(=O)c2ccc(COc3ccc4ccccc4c3)o2)c(=O)n(-c2ccccc2)n1C`, for which, in test [1], the cell count is 417. The inhibition (as a rule, the change of the read-out against control, counted positive when it falls) was 2.2% (inactive) in test [1], -55.3% (inactive) in test [3], -13.4% (inactive) in test [7] and -61.2% (inactive) in test [8]. Moreover, in test [2], the inhibition of aggregation is 1.1% (inactive). Besides, the nuclei count in test [2] is 101%; in test [3], 109%. The fluorescence slope in test [4] was -0.598 (inactive). Moreover, the NADPH fluorescence slope in test [5] was -2.6e-05 (inactive). In addition, in test [6], the slope is 0.0029 (inactive).
Regarding `CCOc1ccccc1N(CC(=O)N1CCCCCC1)S(C)(=O)=O`, the cell count in test [1] came to 358. The inhibition in test [1] is -10% (inactive); in test [3] it was -83.5% (inactive); in test [7], 9.48% (inactive); in test [8] it was 19.4% (inactive). Also, in test [2], the inhibition of aggregation is -1.2% (inactive). In addition, the nuclei count in test [2] and in test [3] was 117% in each case. For the same molecule, the fluorescence slope in test [4] was -0.447 (inactive). In test [5], the NADPH fluorescence slope was -1.3e-05 (inactive). In test [6], the slope was 0.00598 (inactive).
For `CCOC(=O)N1CCC(n2c(SCC(=O)NCc3ccco3)nc3ccsc3c2=O)CC1`, in test [1], the cell count was 729. Besides, the inhibition in test [1] was 3.4% (inactive); in test [3], -97.7% (inactive); in test [7] it was 4.14% (inactive); in test [8], 23.6% (inactive). Also, in test [2], the inhibition of aggregation was 2.8% (inactive). Further, the nuclei count in test [2] amounted to 97.8%; in test [3], 118%. Besides, in test [4], the fluorescence slope is -0.386 (inactive). Besides, the NADPH fluorescence slope in test [5] is -2.9e-05 (inactive). Moreover, the slope in test [6] was 0.00588 (inactive).
In the case of `Cc1ccc(N2C(N)=NC(N)=NC23CCCC3)c(C)c1`, the cell count in test [1] came to 656. The inhibition was -5.9% (inactive) in test [1], -26% (inactive) in test [3], 10% (inactive) in test [7] and 18.1% (inactive) in test [8]. In addition, the inhibition of aggregation in test [2] is -11.1% (inactive). The values for the nuclei count in test [2] and in test [3] were 106% and 122%, respectively. Also, the fluorescence slope in test [4] was -0.635 (inactive). Also, in test [5], the NADPH fluorescence slope was -5.6e-06 (inactive). In test [6], the slope is 0.0067 (inactive).
`Cc1ccc(S(=O)(=O)N2CCC(C(=O)N3CCN(Cc4ccccc4)CC3)CC2)cc1`: the cell count in test [1] was found to be 659. The inhibition in test [1] is -14% (inactive); in test [3] it was -40.7% (inactive); in test [7], 8.56% (inactive); in test [8] it was 16.4% (inactive). Besides, the inhibition of aggregation in test [2] was 19% (inactive). For the same molecule, the nuclei count in test [2] was 110%; in test [3], 106%. Further, the fluorescence slope in test [4] is -0.518 (inactive). In addition, in test [5], the NADPH fluorescence slope is -1.5e-05 (inactive). The slope in test [6] is 0.0064 (inactive).
Turning to `O=C(CSc1nnc(-c2cnccn2)n1Cc1ccco1)c1ccc(Cl)cc1`, the cell count in test [1] amounted to 287. Moreover, the inhibition in test [1] was 16.6% (inactive); in test [3] it was -8.9% (inactive); in test [7] it was 8.56% (inactive); in test [8] it was 22.1% (inactive). The inhibition of aggregation in test [2] was -32.9% (inactive). The nuclei count in test [2] is 95.7%; in test [3] it was 124%. Besides, the fluorescence slope in test [4] is -0.473 (inactive). Besides, the NADPH fluorescence slope in test [5] is 4.5e-06 (inactive). In test [6], the slope was 0.00285 (inactive).
Consider `COCCn1c(C)c(C(=O)O)sc1=S`, for which, in test [1], the cell count turned out to be 279. Further, the inhibition is 3.8% (inactive) in test [1], -4.7% (inactive) in test [3], 9.55% (inactive) in test [7] and -6.08% (inactive) in test [8]. For the same molecule, the inhibition of aggregation in test [2] was 8.1% (inactive). In addition, the nuclei count in test [2] is 86.9%; in test [3], 104%. For the same molecule, the fluorescence slope in test [4] was -0.416 (inactive). Also, the NADPH fluorescence slope in test [5] was 5e-06 (inactive). In test [6], the slope was 0.00261 (inactive).
On to `CCOc1cc2oc(=O)c3c(c2cc1Cl)CCC3`, for which the cell count in test [1] worked out at 400. For the same molecule, the inhibition in test [1] is -2.6% (inactive); in test [3] it was -24.1% (inactive); in test [7], -5.28% (inactive); in test [8], -30.2% (inactive). Also, in test [2], the inhibition of aggregation is 5.2% (inactive). Moreover, the figures for the nuclei count in test [2] and in test [3] were 104% and 106%, respectively. Further, the fluorescence slope in test [4] is -0.482 (inactive). Further, the NADPH fluorescence slope in test [5] was 1.7e-05 (inactive). In test [6], the slope is 0.00626 (inactive).
As to `Oc1cccc(Nc2nc(NCC3CCCO3)c3ccccc3n2)c1` (stereo not drawn), the cell count in test [1] came to 555. Also, the inhibition in test [1] was -70.4% (inactive); in test [3], -47.9% (inactive); in test [7], 14.4% (inactive); in test [8], -32.6% (inactive). Besides, the inhibition of aggregation in test [2] is -4.4% (inactive). Further, the nuclei count in test [2] stood at 95.5%; in test [3], 104%. The fluorescence slope in test [4] is -0.612 (inactive). In addition, the NADPH fluorescence slope in test [5] is 2.9e-05 (inactive). Besides, the slope in test [6] was 0.00401 (inactive).
On to `Cn1c(=O)oc2cc(S(=O)(=O)NC3CCN(Cc4ccccc4)CC3)ccc21`, for which, in test [1], the cell count amounted to 621. Also, the inhibition in test [1] was -6.3% (inactive); in test [3], -37.9% (inactive); in test [7] it was 10.4% (inactive); in test [8] it was 33.8% (inactive). In addition, the inhibition of aggregation in test [2] is 59.7% (active). The nuclei count in test [2] is 70.5%; in test [3], 99.7%. In addition, the fluorescence slope in test [4] is -0.57 (inactive). The NADPH fluorescence slope in test [5] is 1.4e-06 (inactive). For the same molecule, the slope in test [6] was 0.0068 (inactive).
On to `CC1=C/C(=C/N(C)c2ccccc2)C(=O)S1`, for which the cell count in test [1] turned out to be 582. Also, the inhibition is -3.5% (inactive) in test [1], 31.4% (inactive) in test [3], -17.2% (inactive) in test [7] and -17% (inactive) in test [8]. The inhibition of aggregation in test [2] is -10.1% (inactive). The nuclei count in test [2] was 97.7%; in test [3], 88.1%. Moreover, the fluorescence slope in test [4] is -0.61 (inactive). The NADPH fluorescence slope in test [5] is 1.5e-05 (inactive). The slope in test [6] was 0.0049 (inactive).
On to `Cc1nn(-c2ccccc2)c2c1C(O)n1c(nc3ccccc31)S2` (stereo not drawn), for which the cell count in test [1] was found to be 453. In addition, the inhibition was 2.5% (inactive) in test [1], -10.2% (inactive) in test [3], 14% (inactive) in test [7] and 28.4% (inactive) in test [8]. Also, in test [2], the inhibition of aggregation was 8.2% (inactive). Besides, the nuclei count was determined as 83% in test [2] and 100% in test [3]. Besides, the fluorescence slope in test [4] was -0.466 (inactive). The NADPH fluorescence slope in test [5] was -0.000266 (inactive). In addition, the slope in test [6] was 0.00554 (inactive).
With `Cn1cnc2c(N3CCCCC3)nccc21`, the cell count in test [1] stood at 720. Moreover, the inhibition in test [1] was -31% (inactive); in test [3], -88.5% (inactive); in test [7], 7.97% (inactive); in test [8], 22.8% (inactive). In addition, the inhibition of aggregation in test [2] is 0.5% (inactive). Also, the nuclei count in test [2] amounted to 97.8%; in test [3], 122%. The fluorescence slope in test [4] is -0.417 (inactive). In test [5], the NADPH fluorescence slope was -0.000121 (inactive). For the same molecule, in test [6], the slope was 0.00681 (inactive).
